# Tb PFK block – T. brucei PFK enzyme inhibition; O15648; T. brucei PFK, ADP-Glo luminescence; Potency, µM (titrated, usually from 57.5 µM), for inactives: top-dose activity, negative = inhibition, most hits filed as inhibitors; 330,000 tested, 0.17% active;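 note: 0% = uninhibited 1x PFK enzyme wells and -100% = no-enzyme wells; nearly all actives have a fitted effect of over 60% in size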
#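 ADP-Glo luminescence quantified ADP after 45 min at room temperature, with 1.25 nM T. brucei PFK, 0.1 mM ATP and 0.5 mM fructose-6-phosphate in pH 8.0 TEA buffer. qHTS titrations up to 57 µM; curves classified by quality.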
# VDR inh – blocks the human vitamin D receptor | 400,000 tested, 0.93% active | P11473 | Potency, µM, for inactives: max response, negative = inhibition, hits mostly inhibitors | VDR-SRC2-3 peptide fluorescence polarization, 2 h | AID 504847; note: % is set by controls: 0 for no effect and ±100 for the full control effect
#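 Inhibition of the VDR/SRC2-3 peptide interaction is quantified by fluorescence polarization. Compounds (23 nl, pintool) incubate with the reagents for 2 hours at ambient room temperature.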
# S-ASM inh – human S-ASM enzyme inhibition | placental ASM, HMU-PC fluorogenic substrate, 60 min | AID 504937 | 340,000 tested, 0.006% active | P17405 | Potency, µM (series often up to 57.5 µM), for inactives: at the top dose activity change, negative = inhibition, hits mostly inhibitors
#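 Steps: dispense placental human ASM, pin compound, wait 10 min at room temperature, add HMU-PC0 substrate at 9 uM final, incubate 60 min at 37 °C, add stop solution raising pH to 10, read fluorescence.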
# PLK1 PBD block – blocks phosphopeptide binding to human PLK1 polo-box domain; Plk1 PBD binding of FITC phosphopeptide, fluorescence polarization; Potency, µM, without a hit: max response, negative = inhibition, actives largely listed as inhibitors; 360,000 tested, 2.8% active; note: series mostly up to about 57 µM; % is set by controls: 0 for no effect and ±100 for the full control effect; nearly all actives have a fitted effect of over 65% in size
# TDP1 inh – blocks human tyrosyl-DNA phosphodiesterase 1. 350,000 tested, 0.28% active. recombinant TDP1, AlphaScreen DNA substrate cleavage. AID 485290. Potency, µM (doses to about 130 µM), for inactives: at the top dose activity change, negative = inhibition, actives largely listed as inhibitors. Q9NUW8; note: % is set by controls: 0 for no effect and ±100 for the full control effect; nearly all actives have a fitted effect of over 40% in size
# Target sequence (Q9NUW8 whole entry, looked up): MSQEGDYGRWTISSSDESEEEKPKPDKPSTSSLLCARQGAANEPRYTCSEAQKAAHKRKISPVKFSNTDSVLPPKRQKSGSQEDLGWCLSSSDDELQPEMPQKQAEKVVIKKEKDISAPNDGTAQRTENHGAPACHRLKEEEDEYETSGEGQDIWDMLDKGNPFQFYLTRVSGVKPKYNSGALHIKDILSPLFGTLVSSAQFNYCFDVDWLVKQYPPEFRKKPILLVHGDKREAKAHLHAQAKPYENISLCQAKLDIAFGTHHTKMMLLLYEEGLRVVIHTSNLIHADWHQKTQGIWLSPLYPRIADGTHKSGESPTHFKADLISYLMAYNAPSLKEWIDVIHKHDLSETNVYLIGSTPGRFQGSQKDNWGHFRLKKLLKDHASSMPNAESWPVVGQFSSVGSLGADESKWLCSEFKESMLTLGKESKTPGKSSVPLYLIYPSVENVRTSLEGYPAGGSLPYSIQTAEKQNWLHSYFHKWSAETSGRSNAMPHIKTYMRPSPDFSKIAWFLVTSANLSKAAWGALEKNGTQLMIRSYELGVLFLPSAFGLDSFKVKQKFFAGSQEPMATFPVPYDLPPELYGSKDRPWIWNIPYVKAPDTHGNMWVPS
#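 Enzyme-compound mixtures sat 15 min at room temperature, followed by a 5 min reaction with 15 nM final substrate and 10 min with AlphaScreen beads. Recombinant human Tdp1 was used at 1 nM final.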
# Pin1 inh – human Pin1 inhibition. Q13526. Pin1 FP peptide displacement, HiFluor488, 10 min. Potency, µM (top dose mostly 115 µM), inactives show top-dose activity, negative = inhibition, most hits filed as inhibitors. 390,000 tested, 0.009% active. AID 504891; active = well fitted inhibition curve with a large enough effect in the polarisation, with a control signal flat, not every such curve was filed as active; inconclusive = small, poorly fitted or top-dose-only effect, or effect the other way, or a change in a side signal; inactive = no such curve, though single readings can be large or run the other way; the % refers to the polarisation; note: % is set by controls: 0 for no effect and ±100 for the full control effect
# Starred values were filed as active, the others as inactive; i = inactive; ? = inconclusive; nt = not tested or not shown; [ ] = remark or other dose. Shown are actives, neighbours in structure and some others; about 3.1% of the full set was active somewhere. Unless noted, calls come from the whole dose curve; as a rule, active = well fitted curve in the direction sought with a large enough effect; inconclusive = small, poorly fitted or top-dose-only effect, or another doubt; inactive = no such curve, though single readings can be large; an effect the other way counts as inactive or inconclusive. Potency is the fitted concentration of half-maximal effect.
SMILES,Tb PFK block,VDR inh,S-ASM inh,PLK1 PBD block,TDP1 inh,Pin1 inh
COc1ccc(C2Nc3ccccc3C(=O)N2Cc2cccc(-c3ccccc3)c2)cc1COc1ccc(NC(C)=O)cc1 (stereo unspecified),nt,nt,nt,nt,1%,13%
COc1ccc(C2=Nn3c(nnc3-c3ccccc3O)SC2)c(OC)c1,nt,nt,nt,nt,11%,3%
CCn1c(COc2cccc3cccnc23)nnc1SCC(=O)O,-6%,-7%,0%,-2%,3%,5%
CCc1ccc(OC2=NS(=O)(=O)c3ccccc32)cc1,-5%,-4%,-4%,12µM*,5%,-2%
O=C(Cc1cc(=O)oc2cc(O)ccc12)NC(Cc1ccc(Cl)cc1)C(=O)O (stereo unspecified),0%,?,i,30µM*,nt,-10%
O=C(CCCOc1ccccc1)Nc1ccccc1C(F)(F)F,-4%,0%,2%,-8%,3%,1%
Cc1ccc(N(C(C)C(=O)Nc2ccc3c(c2)OCO3)S(C)(=O)=O)cc1 (stereo unspecified),-1%,?,-1%,3µM*,3%,-16%
COc1ccc(F)c(C2C(C#N)=C(N)Oc3n[nH]c(C(C)(C)C)c32)c1 (stereo unspecified),-2%,8%,4%,-4%,3%,8%
COC(=O)[C@H](CCSC)NC(=O)c1ccc(NC[C@@H](N)CS)cc1-c1ccccc1,nt,10µM*,nt,nt,29%,nt
C=CCN(c1nc(C)c(Br)c(OC)n1)S(=O)(=O)c1ccc(C)cc1,-5%,14%,-16%,2%,50µM*,-6%
Cc1cc(C)c(S(=O)(=O)/N=C2\C=CC(=O)C(Cl)=C2)c(C)c1,-22%,-25%,-1%,28µM*,4%,?
COCCn1c(SCc2ccc(Cl)cc2)nc2c1c(=O)[nH]c(=O)n2C,nt,-1%,-1%,-1%,nt,-9%
COc1ccc2c(c1)C=C(C(=O)OCc1cccnc1)CO2,1%,9%,8%,27µM*,-2%,4%
C=CCOc1ccc(/C=C2\SC(=S)N(NS(=O)(=O)c3ccc(C)cc3)C2=O)cc1,0%,-15%,?,27µM*,nt,nt
COc1ccc2c(c1)OC/C(=C/c1cccs1)C2=O,0%,-27%,3%,-6%,3%,2%
CSc1ccc(-c2cnc(N3CCC(C(N)=O)CC3)s2)cc1,nt,nt,nt,nt,nt,2%
CN1CC(O)(C(O)C(O)C(O)CO)SC1=S (stereo unspecified),nt,nt,nt,21µM*,nt,nt
O=C(COC(=O)c1ccccc1C(=O)c1ccc(Cl)cc1)NCc1ccccc1,-8%,6%,-3%,0%,0%,-3%
COc1ccc(-n2nc3ccc(NC(=O)c4c(OC)cccc4OC)cc3n2)cc1,nt,11%,nt,nt,-2%,55%
COc1ccc(CCNC(=O)c2ccc3c(c2)N(Cc2ccccc2Cl)C(=O)c2ccccc2S3)cc1OC,nt,23%,nt,nt,5%,22%
O=C(O)CSc1nnc(-c2cccs2)n1-c1ccc(Cl)cc1,-8%,?,4%,27µM*,5%,-7%
COc1ccc([C@H]2CC(=O)C=C(/C=C/Cc3ccccc3)C2)cc1,-1%,79µM*,-12%,-15%,1%,6%
Cc1ccc(-c2cc(C(=O)Nc3ccc(S(=O)(=O)Nc4onc(C)c4C)cc3)c3ccccc3n2)cc1,5%,-6%,11%,34µM*,8%,?
CCOc1ccc(NC(=O)CSc2oc(-c3ccco3)nc2S(=O)(=O)c2ccc(Cl)cc2)cc1,nt,-3%,nt,nt,6%,23%
S=c1[nH]c2ccccc2s1,nt,35µM*,nt,nt,9%,nt
SMILES,Tb PFK block,VDR inh,S-ASM inh,PLK1 PBD block,TDP1 inh,Pin1 inh
CCCS(=O)(=O)Nc1ccc(N2CCCCC2)c(S(=O)(=O)Nc2ccccc2OC)c1,0%,-21%,-15%,24µM*,-7%,15%
CSCC[C@H](NC(=O)c1ccc(NC[C@@H](N)CS)cc1-c1ccccc1)C(=O)O,nt,7.9µM*,nt,nt,23%,nt
COc1ccc(/C=N/N2CCN(C3c4ccccc4-c4ccccc43)CC2)cc1O,1%,-27%,-6%,27µM*,9%,-2%
CC(=O)Nc1ccc(NC2=CC(=O)c3ccccc3C2=O)cc1,2%,6%,19%,-8%,nt,-5%
O=S(=O)(Nc1ccc(-c2ccc(N3CCCCC3)nn2)cc1)c1ccc(OC(F)(F)F)cc1,nt,21%,nt,nt,3%,10%
Cc1nc2ccc(NC(=O)c3ccccc3)cc2s1,-6%,-5%,-5%,21µM*,5%,8%
COc1cccc(NC(=O)c2sc3ncn(CC(=O)N4CCN(c5ccccn5)CC4)c(=O)c3c2C)c1,-3%,25µM*,-1%,13µM*,4%,25%
Cc1ccc(NCC(=O)N/N=C/c2ccc(OC(=O)c3ccco3)cc2)cc1,1%,0%,-6%,-3%,2%,3%
CC(=O)c1cc(-c2ccc(F)cc2)n(CCC(=O)Nc2nc3c(C)cccc3s2)c1C,nt,11%,nt,nt,-2%,8%
COc1ccc(C(=O)N2CCN(c3ccccc3OC)CC2)cc1,-3%,-8%,-3%,-12%,2%,0%
COc1ccc(-c2csc(NC(=O)CC(NC(C)=O)c3ccccc3)n2)cc1OC (stereo unspecified),0%,-3%,0%,-14%,79µM*,-8%
CC(C)N=c1scc(-c2ccco2)n1/N=C/c1ccc(O)c(O)c1,2%,2%,16%,-14%,11%,-2%
CC(=O)c1cccc(Nc2nc(-c3sc(N)nc3C)cs2)c1,1%,?,-3%,21µM*,10%,15%
Cc1cc(C)nc(SCC(=O)NN=C2CCCC2)n1,0%,?,6%,6.7µM*,0%,1%
CC1CCN(C(=O)/C(=C/c2ccccc2Cl)c2ccccc2)CC1,-8%,-1%,-3%,-25%,2%,5%
COc1cc(/C=C2\CC/C(=C\c3cc(OC)c(O)c(OC)c3)C2=O)cc(OC)c1O,-30%,-14%,-26%,4.7µM*,-3%,126%
C=CC(C1=CC(=O)C(OC)=CC1=O)c1ccccc1 (stereo unspecified),nt,8.9µM*,nt,nt,19%[56.1 µM],nt
CC(C)CCNC(=O)c1ccc2c(c1)N(Cc1ccccc1F)C(=O)c1ccccc1S2(=O)=O,nt,-6%,nt,nt,2%,8%
O=[N+]([O-])c1ccc(N2CCCCC2)nc1N1CCCCC1,3%,2%,-19%,-7%,10%,-2%
Fc1ccc2c(c1)c1n[nH]c(=S)nc1n2CCc1ccccc1,-11%,?,-2%,21µM*,nt,-10%
O=C(CCC1CCCCC1)NCCN1C2=NC[C@H](Cc3ccc(O)cc3)N2C[C@H]1Cc1ccc(O)cc1,0%,0%,1%,?,6%,6%
